From PubChem BioAssay (NCATS)
Inconclusive results are not listed. Entries that show only a call come without a potency. The source made the active and inactive calls. Unless noted, calls come from the whole dose curve; as a rule, active = well fitted curve in the direction sought with a large enough effect; inconclusive = small, poorly fitted or top-dose-only effect, or another doubt; inactive = no such curve, though single readings can be large; an effect the other way counts as inactive or inconclusive.

Columns and labels:
[1] = Cytotoxicity counterscreen for NFkB agonists and antagonists (AID 624476)
[2] = qHTS Assay for Identification of Small Molecule Agonists for NFkB Signaling Pathway. (AID 624478);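 note: compounds tested together with TNF alpha at its EC50 of 10 pM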
Method in brief: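 Read-out: 460/530 nm emission at 405 nm excitation after 2 h LiveBLAzer loading; ME-180 NFkB-bla reporter cells exposed 5 h at 37 C to compounds with 10 pM TNF alpha final.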

[3] = qHTS Assay for Identification of Small Molecule Antagonists for NFkB Signaling Pathway. (AID 624479; calls by dose curve;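 note: pathway stimulated with TNF alpha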)
[4] = Cell Proliferation Assay against the TMD8 Cell Line (AID 651645); conditions: TMD8 DLBCL cell line proliferation/viability; at 46.1 µM (top of the series) unless noted;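 note: cells exposed to compound for 48 h before reading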
Method in brief: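 Cell viability of the ABC DLBCL line TMD8 is measured by CellTiter-Glo luminescence following a 48-hour incubation with compound. Percent activity uses DMSO as 100% and 9.2 uM bortezomib (final) as 0%.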

[5] = Cell Proliferation Assay against the HBL1 Cell Line (AID 651646); conditions: HBL1 DLBCL cells; at 46.1 µM (top of the series) unless noted;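 note: cells exposed to compound for 48 h before reading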
Method in brief: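 CellTiter-Glo luminescence after 48 h compound exposure at 37C gives percent activity, with DMSO as 100% and 9.2 uM bortezomib final as 0%. Cells: 500 log-phase HBL1 per well, RPMI plus 5% FBS.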

[6] = Cell Proliferation Assay against the TMD8 Cell Line (Caspase readout at 16 hrs) (AID 651712)
Method in brief: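 Caspase-Glo luminescence measured apoptosis after a 16 h, 37 C compound exposure of TMD8 cells (500 cells/well, 5% FBS RPMI). DMSO set 0% and bortezomib at 9.2 uM final set 100% activity.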

[7] = Cell Proliferation Assay against the TMD8 Cell Line (Caspase readout at 8 hrs) (AID 651713)
Method in brief: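 Apoptosis readout: caspase 3/7 luminescence (Caspase-Glo), 15 min RT. Cells: TMD8, 500/well, RPMI + 5% FBS, no phenol red. Exposure 8 h, 37C. % activity vs DMSO = 0, bortezomib 9.2 uM final = 100.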

Structure (SMILES): CC[C@@H](C)[C@H](NC(=O)[C@H](CC1CCCCC1)NC(=O)c1ccno1)C(=O)N1CCC2(CCc3ccccc32)CC1
- Potency [1]: inactive
- outcome [2]: inactive
- Potency [3]: inactive
- viability (% of control) [4]: 62.6%
- viability, percent of control [5]: 65.5%

Structure (SMILES): CCN(CC)CCCC(C)Nc1nc(C)cc(Nc2ccc3nc(C)cc(N)c3c2)n1 (stereo not given)
- Potency [1]: inactive
- outcome [2]: inactive
- Potency [3]: inactive
- viability (% of control) [4]: 65.5%
- viability, percent of control [5]: 67.9%
- Potency [6]: inactive
- Potency [7]: inactive

Structure (SMILES): Cc1csc(NC(=O)c2sc3nc4c(c(C(F)(F)F)c3c2N)CCC4)n1
- Potency [1]: inactive
- outcome [2]: inactive
- Potency [3]: inactive
- viability (% of control) [4]: 64.8%
- viability, percent of control [5]: 60.9%

Structure (SMILES): CS(=O)(=O)c1ccc(C(=O)Nc2ccc(Cl)c(-c3ccccn3)c2)c(Cl)c1
- Potency [1]: inactive
- outcome [2]: inactive
- Potency [3]: inactive
- viability (% of control) [4]: 93.4%
- viability, percent of control [5]: 99.4%
- Potency [6]: inactive
- Potency [7]: inactive

Structure (SMILES): CN([C@@H](Cc1ccc(OS(=O)(=O)c2cccc3cnccc23)cc1)C(=O)N1CCN(c2ccccc2)CC1)S(=O)(=O)c1cccc2cnccc12
- Potency [1]: inactive
- outcome [2]: inactive
- Potency [3]: inactive
- viability (% of control) [4]: 72.1%
- viability, percent of control [5]: 106%
- Potency [6]: inactive
- Potency [7]: inactive

Structure (SMILES): OCCn1cc(-c2cnc3nnn(Cc4ccc5ncccc5c4)c3n2)cn1
- Potency [1]: inactive
- outcome [2]: inactive
- Potency [3]: inactive
- viability (% of control) [4]: 75.8%
- viability, percent of control [5]: 79.7%
- Potency [6]: inactive
- Potency [7]: inactive

Structure (SMILES): CC(C)OC(=O)C1=CN(C(=O)c2ccc(F)c(F)c2)CC(C)(C)c2c1[nH]c1ccccc21
- Potency [1]: inactive
- outcome [2]: inactive
- Potency [3]: inactive
- viability (% of control) [4]: 9.41%
- viability, percent of control [5]: 100%
- Potency [6]: inactive
- Potency [7]: inactive

Structure (SMILES): CCN(c1ccccc1)c1cc(NC)[n+](C)c(C)n1
- Potency [1]: inactive
- outcome [2]: inactive
- Potency [3]: inactive
- viability (% of control) [4]: 99.5%
- viability, percent of control [5]: 87.8%
- Potency [6]: inactive

Structure (SMILES): CCN(CCCO)CCCOc1ccc2c(Nc3cc(CC(=O)Nc4cccc(F)c4)[nH]n3)ncnc2c1
- Potency [1]: inactive
- outcome [2]: inactive
- Potency [3]: inactive
- viability (% of control) [4]: 42.6%
- viability, percent of control [5]: 67.6%
- Potency [6]: inactive

Structure (SMILES): Cc1cc(Nc2nc(N[C@@H](C)c3ncc(F)cn3)ncc2Cl)n[nH]1
- Potency [1]: inactive
- outcome [2]: inactive
- Potency [3]: inactive
- viability (% of control) [4]: 105%
- viability, percent of control [5]: 138%
- Potency [6]: inactive

Structure (SMILES): Fc1ccc(Cl)cc1-c1nc(Nc2ccncc2)c2nccnc2n1
- Potency [1]: inactive
- outcome [2]: inactive
- Potency [3]: inactive
- viability (% of control) [4]: 98.1%
- viability, percent of control [5]: 93.2%
- Potency [6]: inactive
- Potency [7]: inactive

Structure (SMILES): C[C@@H]1C[C@H]2[C@@H]3CCC4=CC(=O)C=C[C@]4(C)C3(F)[C@@H](O)C[C@]2(C)[C@@]1(O)C(=O)CO (stereo not given in full)
- Potency [1]: inactive
- outcome [2]: inactive
- Potency [3]: inactive
- viability (% of control) [4]: 40.7%
- viability, percent of control [5]: 28.2%
- Potency [6]: inactive
- Potency [7]: inactive

Structure (SMILES): CC(C)(N)C(=O)N[C@H](COCc1ccccc1)C(=O)N1CCC2(CC1)CN(S(C)(=O)=O)c1ccccc12
- Potency [1]: inactive
- outcome [2]: inactive
- Potency [3]: inactive
- viability (% of control) [4]: 48.1%
- viability, percent of control [5]: 69.2%
- Potency [7]: inactive

Structure (SMILES): O=c1ncn2nc(Sc3ccc(F)cc3F)ccc2c1-c1c(Cl)cccc1Cl
- Potency [1]: inactive
- outcome [2]: inactive
- Potency [3]: inactive
- viability (% of control) [4]: 65.5%
- viability, percent of control [5]: 62.3%

Structure (SMILES): C[C@@H]1CN(Cc2ccc(F)cc2)[C@@H](C)CN1C(=O)c1cc2c(C(=O)C(=O)N(C)C)cn(C)c2cc1Cl
- Potency [1]: inactive
- outcome [2]: inactive
- Potency [3]: inactive
- viability (% of control) [4]: 61.8%
- viability, percent of control [5]: 78.3%
- Potency [7]: inactive

Structure (SMILES): CCOc1cc(C(=O)Nc2ccc(Cl)c(-c3nc4ccccc4[nH]3)c2)cc(OCC)c1OCC
- Potency [1]: inactive
- outcome [2]: inactive
- Potency [3]: inactive
- viability (% of control) [4]: 69.8%
- viability, percent of control [5]: 85.2%
- Potency [7]: inactive
